Test results as given in PubChem BioAssay (NCATS).
Results filed as inconclusive are left out. Unmarked numbers belong to inactive results. The source made the active and inactive calls. Calls come from the whole dose curve; as a rule, active = well fitted cell-killing curve with a large enough effect; inconclusive = small, poorly fitted or top-dose-only effect, or effect the other way; inactive = no such curve, though single readings can be large or run the other way.

Tests used:
[1] = Quantitative High-Throughput drug screen in 47 multiple myeloma cell lines against the NCATS MIPE library collection: OCIMY1_PLB cell viability assay (AID 1918979); note: nearly all actives have a fitted effect of over 35% in size;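 for viability: 100% = DMSO-only wells and 0% = cell-free media-only wells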
How it was run: (§1)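 500 cells/well; MIPE 4.0 drugs pin-transferred; 48 h, 37C, 5% CO2. CellTiter-Glo, 5 min RT, luminescence. Controls: DMSO 100%, media 0%.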

[2] = Quantitative High-Throughput drug screen in 47 multiple myeloma cell lines against the NCATS MIPE library collection: MM1S_ATCC cell viability assay (AID 1918980); note: nearly all actives have a fitted effect of over 45% in size
How it was run: as §1

[3] = Quantitative High-Throughput drug screen in 47 multiple myeloma cell lines against the NCATS MIPE library collection: OCIMY7_PLB cell viability assay (AID 1918987); conditions: OCI-MY7 myeloma viability, CellTiter-Glo ATP, 48 h; viability (% of DMSO): at 45.8 µM (top of the series); note: nearly all actives have a fitted effect of over 65% in size
How it was run: as §1

[4] = Quantitative High-Throughput drug screen in 47 multiple myeloma cell lines against the NCATS MIPE library collection: OPM1_PLB cell viability assay (AID 1918989); note: nearly all actives have a fitted effect of over 40% in size
How it was run: as §1

[5] = Quantitative High-Throughput drug screen in 47 multiple myeloma cell lines against the NCATS MIPE library collection: XG6_PLB cell viability assay (AID 1919865); note: nearly all actives have a fitted effect of over 40% in size
How it was run: as §1

[6] = Quantitative High-Throughput drug screen in 47 multiple myeloma cell lines against the NCATS MIPE library collection: PE2_PLB cell viability assay (AID 1919869); note: nearly all actives have a fitted effect of over 35% in size
How it was run: as §1

[7] = Quantitative High-Throughput drug screen in 47 multiple myeloma cell lines against the NCATS MIPE library collection: MM1R_ATCC cell viability assay (AID 1918981); note: nearly all actives have a fitted effect of over 35% in size
How it was run: as §1

[8] = Quantitative High-Throughput drug screen in 47 multiple myeloma cell lines against the NCATS MIPE library collection: LP1_DSMZ cell viability assay (AID 1918982); note: nearly all actives have a fitted effect of over 35% in size
How it was run: as §1

[9] = Quantitative High-Throughput drug screen in 47 multiple myeloma cell lines against the NCATS MIPE library collection: KMS34_JCRB cell viability assay (AID 1918985); note: nearly all actives have a fitted effect of over 40% in size
How it was run: as §1

[10] = Quantitative High-Throughput drug screen in 47 multiple myeloma cell lines against the NCATS MIPE library collection: OCIMY5_PLB cell viability assay (AID 1918988); note: nearly all actives have a fitted effect of over 65% in size
How it was run: as §1

[11] = Quantitative High-Throughput drug screen in 47 multiple myeloma cell lines against the NCATS MIPE library collection: KMS28PE_JCRB cell viability assay (AID 1918983); note: nearly all actives have a fitted effect of over 35% in size
How it was run: as §1

[12] = Quantitative High-Throughput drug screen in 47 multiple myeloma cell lines against the NCATS MIPE library collection: PCM6_Riken cell viability assay (AID 1919870); note: nearly all actives have a fitted effect of over 30% in size
How it was run: as §1

[13] = Quantitative High-Throughput drug screen in 47 multiple myeloma cell lines against the NCATS MIPE library collection: L363_DSMZ cell viability assay (AID 1918984); note: nearly all actives have a fitted effect of over 40% in size
How it was run: as §1

[14] = Quantitative High-Throughput drug screen in 47 multiple myeloma cell lines against the NCATS MIPE library collection: U266_ATCC cell viability assay (AID 1919864); note: nearly all actives have a fitted effect of over 35% in size;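 for viability (% of DMSO control): 0% = media-only wells without cells and 100% = DMSO-only wells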
How it was run: as §1

[15] = Quantitative High-Throughput drug screen in 47 multiple myeloma cell lines against the NCATS MIPE library collection: XG1_PLB cell viability assay (AID 1919866); note: nearly all actives have a fitted effect of over 35% in size
How it was run: as §1

[16] = Quantitative High-Throughput drug screen in 47 multiple myeloma cell lines against the NCATS MIPE library collection: UTMC2_PLB cell viability assay (AID 1919868); conditions: CellTiter-Glo ATP luminescence, 48 h; viability (% of DMSO control): at 45.8 µM (top of the series); note: nearly all actives have a fitted effect of over 55% in size;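 for viability (% of DMSO control): 100% = DMSO-only wells and 0% = media-only wells without cells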
How it was run: as §1

[17] = Quantitative High-Throughput drug screen in 47 multiple myeloma cell lines against the NCATS MIPE library collection: SKMM1_PLB cell viability assay (AID 1919863); conditions: SKMM1 myeloma viability, CellTiter-Glo ATP, 48 h; viability: hits give low values; note: nearly all actives have a fitted effect of over 35% in size
How it was run: as §1

[18] = Quantitative High-Throughput drug screen in 47 multiple myeloma cell lines against the NCATS MIPE library collection: VP6_DJ cell viability assay (AID 1919867); note: nearly all actives have a fitted effect of over 40% in size;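 for viability (% of DMSO): 100% = DMSO-only wells and 0% = wells with media alone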
How it was run: as §1
Potency is the fitted concentration of half-maximal effect.

NC(=O)c1cccc(-c2cc(Nc3ccc(OC(F)(F)F)cc3)ncn2)c1
Potency [1]: inactive
Potency [2]: inactive
Potency [3]: 13.2 µM (active)
Potency [4]: 18.7 µM (active)
Potency [5]: 16.6 µM (active)
Potency [6]: 18.7 µM (active)

O=C1NC(=O)C(=Cc2cccc(C(F)(F)F)c2)S1
Potency [1]: inactive
Potency [7]: inactive
Potency [8]: inactive
Potency [9]: inactive
Potency [10]: 26.4 µM (active)
Potency [5]: 20.9 µM (active)

NC1=N[C@@]2(c3cc(NC(=O)c4ccc(F)cn4)ccc3F)COC[C@@H]2CS1
Potency [1]: inactive
Potency [11]: inactive
Potency [10]: 23.5 µM (active)
Potency [4]: 16.6 µM (active)
Potency [5]: 3.72 µM (active)
Potency [6]: 23.5 µM (active)
Potency [12]: 11.8 µM (active)

O=C(OCC#CCSc1nnc(-c2cccc3ccccc23)o1)c1cc2ccccc2s1
Potency [1]: inactive
Potency [8]: inactive
Potency [11]: inactive
Potency [13]: inactive
Potency [3]: inactive
Potency [4]: inactive
Potency [14]: inactive
Potency [5]: inactive
Potency [15]: inactive
Potency [6]: inactive

CN(C)C1CCN(C(=O)c2ccc(NC(=O)Nc3nc(N4CCOCC4)nc(N4CCOCC4)n3)cc2)CC1
Potency [1]: 5.9 µM (active)
Potency [7]: 0.0418 µM (active)
Potency [11]: 0.0132 µM (active)
Potency [9]: 0.132 µM (active)
Potency [3]: 5.26 µM (active)
Potency [10]: 0.0418 µM (active)

COc1cc(N2CCC(N3CCN(C)CC3)CC2)ccc1Nc1ncc(Cl)c(Nc2ccccc2S(=O)(=O)C(C)C)n1
Potency [1]: inactive
Potency [3]: 0.264 µM (active)
Potency [16]: inactive

COCCOC(=O)C1=C(C)NC2=C(C(=O)CC(c3ccccc3OC)C2)C1c1cccc(O)c1 (configuration not stated)
Potency [1]: inactive
Potency [2]: 16.6 µM (active)
Potency [13]: 0.001 µM (active)
Potency [3]: 2.64 µM (active)
Potency [10]: 8.33 µM (active)
Potency [4]: 6.62 µM (active)
Potency [17]: 10.5 µM (active)
Potency [14]: 13.2 µM (active)
Potency [5]: 2.64 µM (active)
Potency [15]: 4.18 µM (active)
Potency [18]: 2.96 µM (active)
Potency [6]: 16.6 µM (active)

CS(=O)(=O)N(Cc1ccco1)CC(O)Cn1c2ccccc2c2ccccc21 (configuration not stated)
Potency [1]: inactive
Potency [11]: 5.9 µM (active)
Potency [9]: 16.6 µM (active)
Potency [3]: 13.2 µM (active)
Potency [14]: 18.7 µM (active)
Potency [5]: inactive
Potency [16]: inactive
Potency [6]: 16.6 µM (active)

CC(C)OC(=O)C(C)(C)Oc1ccc(C(=O)c2ccc(Cl)cc2)cc1
Potency [1]: inactive
Potency [11]: 16.6 µM (active)
Potency [3]: inactive
Potency [14]: 11.8 µM (active)
Potency [5]: inactive
Potency [16]: inactive
Potency [6]: 20.9 µM (active)

Cc1ccccc1C(C(=O)NC1CCCCC1)N(C(=O)Cn1ccnc1C)c1cccc(F)c1 (configuration not stated)
Potency [1]: inactive
Potency [8]: 13.2 µM (active)
Potency [9]: 20.9 µM (active)
Potency [10]: 23.5 µM (active)
Potency [4]: inactive
Potency [17]: 0.469 µM (active)
Potency [14]: 5.26 µM (active)
Potency [5]: inactive
Potency [6]: inactive

CC=CCC(C)C(O)C1C(=O)NC(CC)C(=O)N(C)CC(=O)N(C)C(CC(C)C)C(=O)NC(C(C)C)C(=O)N(C)C(CC(C)C)C(=O)NC(C)C(=O)NC(C)C(=O)N(C)C(CC(C)C)C(=O)N(C)C(CC(C)C)C(=O)N(C)C(C(C)C)C(=O)N1C (configuration not stated)
Potency [2]: inactive
Potency [14]: inactive

CCNc1cc(NC2CCC(O)CC2)nc(Nc2ccc3c(ccn3Cc3ccccc3)c2)n1 (configuration not stated)
Potency [8]: 20.9 µM (active)
Potency [11]: 23.5 µM (active)
Potency [3]: 16.6 µM (active)
Potency [4]: 29.6 µM (active)
Potency [5]: 20.9 µM (active)
Potency [15]: 23.5 µM (active)
Potency [18]: 23.5 µM (active)
Potency [16]: 37.2 µM (active)
Potency [6]: 23.5 µM (active)
Potency [12]: 20.9 µM (active)

O=c1c(-c2ccc(O)cc2)coc2cc(O)ccc12
Potency [2]: 13.2 µM (active)
Potency [8]: inactive
Potency [9]: inactive
Potency [3]: inactive
Potency [10]: 14.8 µM (active)
Potency [4]: inactive
Potency [14]: inactive
Potency [5]: inactive
Potency [15]: inactive
Potency [16]: inactive
Potency [6]: inactive
Potency [12]: inactive

N[C@H](CSC(c1ccccc1)(c1ccccc1)c1ccccc1)C(=O)O
Potency [2]: 13.2 µM (active)
Potency [9]: 9.35 µM (active)
Potency [3]: 7.43 µM (active)
Potency [10]: 9.35 µM (active)
Potency [14]: inactive
Potency [5]: 6.62 µM (active)
Potency [18]: 10.5 µM (active)
Potency [16]: 9.35 µM (active)

CN(C)CCC=C1c2ccccc2COc2ccc(CC(=O)O)cc21
Potency [8]: inactive
Potency [9]: inactive
Potency [4]: inactive
viability [17]: 114%
Potency [15]: 20.9 µM (active)
Potency [6]: inactive
Potency [12]: inactive

Nc1nc(F)nc2c1ncn2[C@@H]1O[C@H](COP(=O)(O)O)[C@@H](O)[C@H]1O
Potency [3]: 18.7 µM (active)
Potency [10]: 23.5 µM (active)
Potency [4]: inactive
Potency [14]: 0.526 µM (active)
Potency [15]: 29.6 µM (active)
Potency [18]: inactive
Potency [6]: inactive
Potency [12]: inactive

C=CCc1ccc(O)c(-c2ccc(O)c(CC=C)c2)c1
Potency [2]: 18.7 µM (active)
Potency [10]: 18.7 µM (active)
Potency [14]: 16.6 µM (active)
Potency [5]: 14.8 µM (active)
Potency [18]: 20.9 µM (active)
Potency [6]: 18.7 µM (active)
Potency [12]: 20.9 µM (active)

O=C(N[C@@H](c1ccccc1)[C@@H]1CCCCN1)c1cccc(C(F)(F)F)c1Cl
Potency [3]: inactive
Potency [10]: 18.7 µM (active)
Potency [15]: 23.5 µM (active)
Potency [16]: inactive
Potency [12]: 23.5 µM (active)

CC(C)C(=O)Nc1ncc(-c2cc(C(F)F)nn2-c2c(Cl)cccc2Cl)s1
Potency [11]: 20.9 µM (active)
Potency [3]: 16.6 µM (active)
Potency [10]: 18.7 µM (active)
Potency [4]: 20.9 µM (active)
Potency [15]: 10.5 µM (active)
Potency [16]: 20.9 µM (active)
Potency [6]: 23.5 µM (active)

CC[C@H]1OC(=O)[C@H](C)C(=O)[C@H](C)[C@@H](O[C@H]2O[C@H](C)C[C@H](N(C)C)[C@@H]2O)[C@](C)(OC)C[C@@H](C)C(=O)[C@H](C)[C@H]2N(CCCCn3cnc(-c4cccnc4)c3)C(=O)O[C@]12C
Potency [7]: 16.6 µM (active)
Potency [3]: 14.8 µM (active)
Potency [10]: 26.4 µM (active)
Potency [4]: inactive
Potency [14]: inactive
Potency [5]: 4.69 µM (active)
Potency [15]: inactive

Cc1cccc(Nc2nc(-c3ccncc3)cs2)c1
Potency [4]: 14.8 µM (active)
Potency [14]: inactive
Potency [6]: 23.5 µM (active)

COc1cc(N2CCC(N3CCN(C)CC3)CC2)ccc1Nc1ncnc(Nc2ccccc2S(=O)(=O)C(C)C)n1
Potency [5]: 7.43 µM (active)
Potency [12]: 16.6 µM (active)

CON=C(C(=O)N[C@@H]1C(=O)N2C(C(=O)OCOC(=O)C(C)(C)C)=C(C=Cc3scnc3C)CS[C@H]12)c1csc(N)n1
Potency [7]: 18.7 µM (active)
Potency [8]: inactive
Potency [10]: inactive
Potency [4]: inactive
Potency [5]: 26.4 µM (active)
Potency [15]: 18.7 µM (active)
Potency [6]: 18.7 µM (active)
Potency [12]: 20.9 µM (active)

CC(=O)Oc1cc2c(s1)CCN(C(C(=O)C1CC1)c1ccccc1F)C2 (configuration not stated)
Potency [2]: 0.833 µM (active)
Potency [11]: 2.64 µM (active)
Potency [3]: 0.935 µM (active)
Potency [10]: 0.833 µM (active)
Potency [14]: 8.33 µM (active)
Potency [5]: 2.64 µM (active)
Potency [18]: 1.32 µM (active)
Potency [16]: 2.96 µM (active)
Potency [12]: 1.48 µM (active)

c1ccc2c(-c3cnn4cc(-c5ccc(N6CCNCC6)cc5)cnc34)ccnc2c1
Potency [17]: 9.35 µM (active)
Potency [14]: 8.33 µM (active)
Potency [12]: 0.935 µM (active)
